Test results as given in PubChem BioAssay (NCI).
About 83,000 compounds went through this panel and 20% of them were active in at least one assay; those are over-represented in the sample as a whole.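 Compound tested at a single concentration for 48 hours in 96-well plates; a percent growth value below 10 was scored as active.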 Unmarked numbers belong to inactive results. Activity calls are given as the source filed them.

Tested on: MDA-MB-468 breast
Assay: NCI-60 one-dose screen, 48 h (100 = growth as untreated, 0 = no growth, -100 = all killed)
Settings: 10 µM unless noted

Q: How did the growth turn out when `Cc1cnc(C(=O)NNc2nc3sc4c(c3c(=O)[nH]2)C(C)CCC4)cn1` (stereo unspecified) was run?
A: The growth was -10.4% (active).

Q: For `CCCc1n(Cc2ccc3ccccc3n2)cc[n+]1Cc1ccc2ccccc2n1`, which growth is on record?
A: Its growth is -39.9% (active).

Q: For `CCOC(=O)c1c(Nc2ccccc2)nn2c(-c3ccco3)c(C#N)cnc12`, which growth is on record?
A: Its growth is 89.4%.

Q: `Oc1c(Cl)cc(Cl)c2ccc(Cn3cc(-c4cc(F)cc(F)c4)nn3)nc12` was tested. Which growth did it give?
A: Its growth is 38.2%.

Q: Which growth does the source give for `O=C(Nc1ccc2ncnc(Nc3ccc(F)c(Cl)c3)c2c1)c1cccs1` here?
A: Its growth is -23.8% (active).

Q: For `C#CCOc1cccc(-c2ncnc3cc(NC(=O)C=C)ccc23)c1`, which growth is on record?
A: The growth was -8.85% (active).

Q: For `Cc1nc(-n2[nH]c(=O)ccc2=O)sc1N=Nc1ccccc1`, which growth is on record?
A: Its growth is 93.8%.

Q: Which growth does the source give for `N#Cc1cc(-c2nc3ccccc3s2)c(=O)n(NS(=O)(=O)c2ccccc2)c1N` here?
A: The growth was 118%.

Q: With `CSc1ccc2c(c1)c(CCN)c(C)n2Cc1ccc(Cl)c(Cl)c1` as the molecule, how does the growth read?
A: Its growth is -67.1% (active).

Q: How did the growth turn out when `O=C(CC(=O)Nc1cccc(C(=O)O)c1)Nc1cccc(C(=O)O)c1` was run?
A: Its growth is 108%.

Q: For `COc1cc2ncn3c(=O)c4c5c(sc4nc3c2cc1OC)CCCC5`, which growth is on record?
A: The growth was 101%.

Q: `CCOc1ccc(Nc2nc(-c3c(C)nc4ncccn34)cs2)cc1` was tested. Which growth did it give?
A: Its growth is 30.2%.

Q: How did the growth turn out when `O=c1cc(-c2ccccc2)oc2c1ccc1ccccc12` was run?
A: The growth was 80.1%.

Q: How did the growth turn out when `Nc1nc(N)c2nc3c(nc2n1)CCCCCCCCCC3` was run?
A: The growth was 58.1%.

Q: With `COc1cccc(CNc2nnc(C)c(C)n2)c1O` as the molecule, how does the growth read?
A: The growth was 91.7%.

Q: How did the growth turn out when `CCn1c(-c2cc3c([nH]c4ccccc43)c(-c3cccc(O)c3)n2)n[nH]c1=S` was run?
A: Its growth is 16.1%.
